{"source": "PubChem BioAssay (NCATS)", "key": {"[1]": {"target": "Luciferin 4-monooxygenase (Photinus pyralis) (UniProt P08659)", "sequence (P08659 whole entry, looked up)": "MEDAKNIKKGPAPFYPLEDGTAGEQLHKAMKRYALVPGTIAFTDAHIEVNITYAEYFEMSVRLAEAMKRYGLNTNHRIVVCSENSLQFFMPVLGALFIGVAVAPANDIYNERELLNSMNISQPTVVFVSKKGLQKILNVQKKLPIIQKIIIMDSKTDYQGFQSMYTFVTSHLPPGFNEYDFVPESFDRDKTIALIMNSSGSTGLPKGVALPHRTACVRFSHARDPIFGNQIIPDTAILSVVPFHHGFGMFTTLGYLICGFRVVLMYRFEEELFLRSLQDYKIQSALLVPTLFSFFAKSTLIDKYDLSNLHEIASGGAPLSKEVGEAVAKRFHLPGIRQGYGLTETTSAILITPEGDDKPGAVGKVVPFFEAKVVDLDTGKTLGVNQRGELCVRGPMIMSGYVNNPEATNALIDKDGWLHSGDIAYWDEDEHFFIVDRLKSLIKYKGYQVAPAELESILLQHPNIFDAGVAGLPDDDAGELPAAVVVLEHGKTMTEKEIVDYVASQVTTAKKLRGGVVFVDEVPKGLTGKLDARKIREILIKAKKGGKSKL", "test": "Biochemical firefly luciferase enzyme assay for NPC (AID 624030);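 further: purified P. pyralis luciferase at 10 nM with luciferin and ATP substrate; nearly all actives have a fitted effect of over 70% in size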", "how_it_was_run": "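Direct inhibition of firefly luciferase enzyme (10 nM final, 50 mM Tris Acetate) assessed by luminescence within 5 minutes. Percent activity scaled between DMSO and PTC124 positive control, with concentration-effect curves classified by fit quality and response.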"}, "[2]": {"test": "S16 Schwann cell viability assay (CellTiter-Glo assay) (AID 624031);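 further: cellular ATP luminescence as a viability measure; nearly all actives have a fitted effect of over 70% in size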", "how_it_was_run": "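Native S16 rat Schwann cells in DMEM/10% FBS without phenol red were incubated overnight, then exposed to compounds for 24 h at 37 °C/5% CO2. Viability was read as ATP luminescence (CellTiter-Glo), normalized to no-cell wells and DMSO (0%).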"}, "[3]": {"test": "S16 Schwann cell PMP22 intronic element beta-lactamase assay (AID 624044; calls by dose curve; further: nearly all actives have a fitted effect of over 15% in size)", "how_it_was_run": "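Rat S16 Schwann cells with beta-Lac driven by a PMP22 intronic element, compound-treated 24 h at 37 °C. LiveBLAzer FRET B/G read: 460 nm normalized to potassium clavulanate vs DMSO; 535 nm FRET as viability; concentration-effect curves classified.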"}, "CP260": {"tested_on": "CP260", "test": "qHTS profiling for inhibitors of Plasmodium falciparum proliferation (AID 504749); further: nearly all actives have a fitted effect of over 60% in size", "settings": "P. falciparum in erythrocytes, SYBR Green DNA, 72 h; series mostly up to 28.7 µM", "how_it_was_run": "(§1)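 Three-day growth assay of blood-stage parasites in erythrocytes (0.3% parasitemia, 2.5% hematocrit) at 37 C, 5% CO2, quantified by SYBR Green DNA staining after overnight detergent lysis.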"}, "CP315": {"tested_on": "CP315", "test": "qHTS profiling for inhibitors of Plasmodium falciparum proliferation (AID 504749)", "settings": "P. falciparum in erythrocytes, SYBR Green DNA, 72 h; series mostly up to 28.7 µM", "how_it_was_run": "as §1"}, "ICS": {"tested_on": "ICS", "test": "qHTS profiling for inhibitors of Plasmodium falciparum proliferation (AID 504749)", "settings": "P. falciparum in erythrocytes, SYBR Green DNA, 72 h; series mostly up to 28.7 µM", "how_it_was_run": "as §1"}, "JCK": {"tested_on": "JCK", "test": "qHTS profiling for inhibitors of Plasmodium falciparum proliferation (AID 504749)", "settings": "P. falciparum in erythrocytes, SYBR Green DNA, 72 h; series mostly up to 28.7 µM", "how_it_was_run": "as §1"}, "[4]": {"target": "Tyrosine-protein kinase Yes (Homo sapiens) (UniProt P07947)", "sequence (P07947 whole entry, looked up)": "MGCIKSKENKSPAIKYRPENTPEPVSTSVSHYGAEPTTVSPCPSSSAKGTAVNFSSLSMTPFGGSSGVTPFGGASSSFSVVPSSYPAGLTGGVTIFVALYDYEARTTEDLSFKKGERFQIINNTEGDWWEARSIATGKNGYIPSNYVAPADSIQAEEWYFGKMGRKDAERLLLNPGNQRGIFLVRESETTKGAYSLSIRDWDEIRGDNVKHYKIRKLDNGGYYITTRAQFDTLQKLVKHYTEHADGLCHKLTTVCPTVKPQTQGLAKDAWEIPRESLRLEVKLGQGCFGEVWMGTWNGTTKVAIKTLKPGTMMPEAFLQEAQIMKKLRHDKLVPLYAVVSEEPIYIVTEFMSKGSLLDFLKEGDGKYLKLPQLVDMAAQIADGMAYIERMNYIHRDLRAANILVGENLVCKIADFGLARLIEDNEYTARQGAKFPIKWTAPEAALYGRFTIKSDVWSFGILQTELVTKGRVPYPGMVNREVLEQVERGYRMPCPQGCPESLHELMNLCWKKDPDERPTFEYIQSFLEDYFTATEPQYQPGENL", "test": "qHTS for small molecule inhibitors of Yes1 kinase: Primary Screen (AID 686947)", "how_it_was_run": "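ADP-Glo luminescence readout; final 4 nM Yes1, 0.1 mM ATP, 0.3 mg/mL poly(E4Y), Tris pH 7.5, MgCl2, DTT, Brij-35. 20 min compound preincubation, 60 min reaction at RT. Normalized to DMSO wells with and without enzyme.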"}, "[5]": {"test": "qHTS for small molecule inhibitors of Yes1 kinase: Counter Assay (AID 686950)", "how_it_was_run": "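Luminescence read-out from ADP-Glo quantifies a fixed ADP amount (0.02 mM ADP with 0.08 mM ATP) after 60 min at room temperature; signal is normalized between DMSO wells with ATP/ADP and with 0.1 mM ATP alone.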"}, "[6]": {"target": "N-terminal Xaa-Pro-Lys N-methyltransferase 1 (Homo sapiens) (UniProt Q9BV86)", "sequence (Q9BV86 whole entry, looked up)": "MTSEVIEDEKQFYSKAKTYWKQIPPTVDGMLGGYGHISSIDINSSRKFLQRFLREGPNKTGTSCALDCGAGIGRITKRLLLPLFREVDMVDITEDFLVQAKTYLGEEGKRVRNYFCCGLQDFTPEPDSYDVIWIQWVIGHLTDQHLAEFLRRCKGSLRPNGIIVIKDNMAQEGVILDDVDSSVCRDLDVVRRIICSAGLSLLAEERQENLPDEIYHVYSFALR", "test": "Confirmatory qHTS for Inhibitors of N-terminal methyltransferase 1 (NTMT1): MTaseGlo Assay (AID 1645874)", "how_it_was_run": "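Preincubation of NTMT1 (125 nM) plus SAM (100 uM) with test compounds lasted 15 min; methylation of 1 uM SPKRIA then proceeded 30 min in the dark at room temperature. Luciferase signal reported SAH produced.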"}}, "note": "Records with an inconclusive call do not appear. Entries that show only a call come without a potency. Calls of active or inactive are those of the source. Unless noted, the call rests on the fitted dose curve; in most records, active means well fitted curve in the direction sought with a large enough effect; inconclusive means small, poorly fitted or top-dose-only effect, or another doubt; inactive means no such curve, though single readings can be large; an effect the other way counts as inactive or inconclusive."}
{"smiles": "C/C=C1\\C2C=C(C)CC1(N)c1ccc(=O)[nH]c1C2", "note": "(stereo not given)", "values": [{"measurement": "Potency", "setting": "[1]", "value": "inactive"}, {"measurement": "outcome", "setting": "[2]", "value": "inactive"}, {"measurement": "Potency", "setting": "[3]", "value": "inactive"}, {"measurement": "Potency", "setting": "CP260", "value": "inactive"}, {"measurement": "Potency", "setting": "CP315", "value": "inactive"}, {"measurement": "Potency", "setting": "ICS", "value": "inactive"}, {"measurement": "Potency", "setting": "JCK", "value": "inactive"}]}
{"smiles": "NS(=O)(=O)c1cccc(N=Cc2c(O)[nH]c3ccccc23)c1", "values": [{"measurement": "Potency", "setting": "[4]", "value": "10.4 µM (active)"}, {"measurement": "outcome", "setting": "[5]", "value": "inactive"}]}
{"smiles": "CN(C)c1ccc(Nc2c3ccc(NC(=O)CCN4CCCC4)cc3nc3cc(NC(=O)CCN4CCCC4)ccc23)cc1", "values": [{"measurement": "Potency", "setting": "[6]", "value": "6.49 µM (active)"}]}
